# Measured values reported in PubChem BioAssay (Tox21).
# Inconclusive results are not listed. A call without a number means that no potency is given here. Activity calls are given as the source filed them. Unless noted, the call rests on the fitted dose curve; in most records, active means well fitted curve in the direction sought with a large enough effect in the repeat runs; inconclusive means weak or mixed curves; inactive means no such curve, though single readings can be large; an effect the other way counts as inactive or inconclusive.
# Legend:
# [1] = target: Aryl hydrocarbon receptor (Homo sapiens) (UniProt P35869); assay: qHTS assay to identify small molecule that activate the aryl hydrocarbon receptor (AhR) signaling pathway (AID 743085); conditions: HepG2 AhR-luc (HG2L7.5c1), luciferase, 24 h; series mostly up to 70.3 µM;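 further: HG2L7.5c1 human HepG2 liver cells with stably integrated DRE-driven firefly reporter; nearly all actives have a fitted effect of over 15% in size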
# Sequence of Aryl hydrocarbon receptor (Homo sapiens) (P35869 whole entry, looked up): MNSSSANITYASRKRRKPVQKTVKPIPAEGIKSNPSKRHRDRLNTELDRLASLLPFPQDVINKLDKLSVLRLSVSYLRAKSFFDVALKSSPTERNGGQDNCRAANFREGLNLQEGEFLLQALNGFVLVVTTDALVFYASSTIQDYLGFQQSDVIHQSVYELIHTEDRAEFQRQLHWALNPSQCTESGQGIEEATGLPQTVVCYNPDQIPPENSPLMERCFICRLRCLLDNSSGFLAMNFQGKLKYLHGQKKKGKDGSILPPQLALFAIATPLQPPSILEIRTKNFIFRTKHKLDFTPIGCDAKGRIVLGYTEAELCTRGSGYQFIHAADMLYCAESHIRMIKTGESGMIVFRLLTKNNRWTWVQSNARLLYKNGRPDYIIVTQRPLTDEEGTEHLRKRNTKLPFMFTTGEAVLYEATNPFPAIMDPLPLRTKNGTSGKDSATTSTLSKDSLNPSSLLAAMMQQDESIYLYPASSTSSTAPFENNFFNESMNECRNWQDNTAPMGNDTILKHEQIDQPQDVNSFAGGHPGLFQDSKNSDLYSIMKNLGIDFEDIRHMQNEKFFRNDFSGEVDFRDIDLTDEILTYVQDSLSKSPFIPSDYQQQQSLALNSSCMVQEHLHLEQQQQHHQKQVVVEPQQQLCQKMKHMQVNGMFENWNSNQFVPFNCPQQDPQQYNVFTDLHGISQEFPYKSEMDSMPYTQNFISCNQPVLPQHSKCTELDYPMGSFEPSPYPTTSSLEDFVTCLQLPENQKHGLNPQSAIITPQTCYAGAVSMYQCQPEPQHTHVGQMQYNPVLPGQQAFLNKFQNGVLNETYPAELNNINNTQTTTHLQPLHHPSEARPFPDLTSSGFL
# How it was run: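 Reporter assay in engineered HepG2 line HG2L7.5c1, whose plasmid carries twenty dioxin responsive elements upstream of firefly luciferase. Treatment lasted 24 h at 37C; ONE-Glo luminescence gauged induction.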
# [2] = qHTS assay to identify small molecule that activate the aryl hydrocarbon receptor (AhR) signaling pathway - cell viability counter screen (AID 743086); conditions: HepG2-AhR-luc viability, CellTiter-Fluor, 24 h; series mostly up to 70.3 µM;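 further: HepG2 liver cells carrying the AhR DRE luciferase reporter; nearly all actives have a fitted effect of over 45% in size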
# How it was run: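 Cytotoxicity counter screen: CellTiter-Fluor signal (30 min, 37 C) in 4000 HepG2 cells/well carrying the DRE-luciferase reporter, following 24 h compound exposure at 37 C.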
# [3] = target: Peroxisome proliferator-activated receptor gamma (Homo sapiens) (UniProt P37231); assay: qHTS assay to identify small molecule agonists of the peroxisome proliferator-activated receptor gamma (PPARg) signaling pathway (AID 743094; active means well fitted activation curve with a large enough effect in the signal ratio in the repeat runs, not every such curve was filed as active; the % refers to the signal ratio); conditions: HEK293H PPARg-UAS-bla, beta-lactamase FRET ratio, 17 h; series mostly up to 57 µM
# Sequence of Peroxisome proliferator-activated receptor gamma (Homo sapiens) (P37231 whole entry, looked up): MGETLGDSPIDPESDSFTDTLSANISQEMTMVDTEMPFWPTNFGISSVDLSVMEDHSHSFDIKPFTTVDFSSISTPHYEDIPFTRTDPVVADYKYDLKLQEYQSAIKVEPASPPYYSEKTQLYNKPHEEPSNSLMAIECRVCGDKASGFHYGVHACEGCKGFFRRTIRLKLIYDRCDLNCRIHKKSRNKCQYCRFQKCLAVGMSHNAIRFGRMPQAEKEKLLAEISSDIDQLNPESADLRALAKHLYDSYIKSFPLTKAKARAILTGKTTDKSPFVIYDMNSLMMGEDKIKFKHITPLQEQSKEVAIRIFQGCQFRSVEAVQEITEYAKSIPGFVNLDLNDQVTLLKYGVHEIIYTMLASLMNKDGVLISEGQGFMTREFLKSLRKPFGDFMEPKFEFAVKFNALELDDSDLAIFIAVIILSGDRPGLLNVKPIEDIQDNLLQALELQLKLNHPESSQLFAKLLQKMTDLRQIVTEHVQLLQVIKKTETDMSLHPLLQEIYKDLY
# How it was run: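 Beta-lactamase FRET fluorescence was the read-out after a 1 h room-temperature substrate step, following 17 h compound treatment at 37C of HEK293H cells expressing a UAS-driven bla reporter responsive to PPARg.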
# [4] = target: Peroxisome proliferator-activated receptor gamma (Homo sapiens) (UniProt P37231); assay: qHTS assay to identify small molecule antagonists of the peroxisome proliferator-activated receptor gamma (PPARg) signaling pathway (AID 743191; calls by dose curve; further: nearly all actives have a fitted effect of over 30% in size; further: potency means the concentration at half of the fitted maximal effect); conditions: HEK293H PPARg-UAS-bla, beta-lactamase ratio, antagonist, 17 h; series mostly up to 62.6 µM
# How it was run: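 Beta-lactamase reporter under UAS control in HEK293H PPARg-bla cells; compound treatment 17 h at 37C. Read-out: fluorescence intensity after 1 h room-temperature incubation with LiveBLAzer B/G FRET substrate.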
# [5] = qHTS assay to identify small molecule antagonists of the peroxisome proliferator-activated receptor gamma (PPARg) signaling pathway - cell viability counter screen (AID 743194); conditions: PPARg-bla HEK293H viability, CellTiter-Glo luminescence, 17 h, co-treated with 50 nM rosiglitazone; series mostly up to 62.6 µM; further: nearly all actives have a fitted effect of over 55% in size
# How it was run: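 Viability was measured as CellTiter-Glo luminescence in GeneBLAzer PPARg UAS-bla HEK293H cells. These cells had been exposed 17 h at 37 C to compounds together with rosiglitazone at 50 nM final, with the beta-lactamase readout taken in the same wells.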
# [6] = qHTS assay for small molecule agonists of the antioxidant response element (ARE) signaling pathway - cell viability counter screen (AID 743203; calls by dose curve; further: nearly all actives have a fitted effect of over 55% in size); conditions: ARE-bla HepG2 viability, CellTiter-Glo luminescence, 16 h; series mostly up to 73.3 µM
# How it was run: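 HepG2 cells carrying ARE-driven beta-lactamase; 2,000 cells/well; 5 hrs plating; compound pinned from DMSO; 16 hrs 37C/5% CO2; CellTiter-Glo added; 30 min RT; luminescence.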
# [7] = qHTS assay for small molecule activators of the heat shock response signaling pathway - cell viability counter screen (AID 743209); conditions: HSE-bla HeLa viability, CellTiter-Glo luminescence, 5 h; series mostly up to 62.6 µM; further: nearly all actives have a fitted effect of over 50% in size
# How it was run: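 Luminescence from CellTiter-Glo, added after the beta-lactamase FRET read, gave the viability signal. Cells were HSE-bla HeLa treated with DMSO-dissolved compounds for 5 h at 37 C following overnight plating.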
# [8] = qHTS assay for small molecule activators of the heat shock response signaling pathway (AID 743210; active means well fitted activation curve with a large enough effect in the signal ratio in the repeat runs, with a control signal flat, not every such curve was filed as active; the % refers to the signal ratio;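 further: HeLa cells with beta-lactamase reporter driven by heat shock elements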); conditions: HeLa HSE-bla reporter, beta-lactamase ratio, 5 h; series mostly up to 62.6 µM
# How it was run: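 In HSE-bla HeLa cells, 5 h compound incubation (37 C) precedes addition of LiveBLAzer B/G substrate; after 2.5 h at room temperature, fluorescence intensity indicates reporter induction.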
# [9] = qHTS assay to identify small molecule agonists of the peroxisome proliferator-activated receptor delta (PPARd) signaling pathway - cell viability counter screen (AID 743211); conditions: PPARd-bla HEK293H viability, CellTiter-Glo luminescence, 17 h; series mostly up to 62.6 µM; further: nearly all actives have a fitted effect of over 55% in size; further: potency means the concentration at half of the fitted maximal effect
# How it was run: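 Multiplexed format: after the 2 h room-temperature LiveBLAzer B/G FRET step, CellTiter-Glo was added to the same wells. Luminescence after 30 min gave cell viability; compound exposure was 17 h at 37C.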
# [10] = target: Bile acid receptor (Homo sapiens) (UniProt Q96RI1); assay: qHTS assay to identify small molecule antagonists of the farnesoid-X-receptor (FXR) signaling pathway (AID 743217; active means well fitted inhibition curve with a large enough effect in the signal ratio in the repeat runs, not every such curve was filed as active; the % refers to the signal ratio); conditions: HEK293T FXR-UAS-bla, beta-lactamase ratio, CDCA-stimulated, 16 h; series mostly up to 62.6 µM
# Sequence of Bile acid receptor (Homo sapiens) (Q96RI1 whole entry, looked up): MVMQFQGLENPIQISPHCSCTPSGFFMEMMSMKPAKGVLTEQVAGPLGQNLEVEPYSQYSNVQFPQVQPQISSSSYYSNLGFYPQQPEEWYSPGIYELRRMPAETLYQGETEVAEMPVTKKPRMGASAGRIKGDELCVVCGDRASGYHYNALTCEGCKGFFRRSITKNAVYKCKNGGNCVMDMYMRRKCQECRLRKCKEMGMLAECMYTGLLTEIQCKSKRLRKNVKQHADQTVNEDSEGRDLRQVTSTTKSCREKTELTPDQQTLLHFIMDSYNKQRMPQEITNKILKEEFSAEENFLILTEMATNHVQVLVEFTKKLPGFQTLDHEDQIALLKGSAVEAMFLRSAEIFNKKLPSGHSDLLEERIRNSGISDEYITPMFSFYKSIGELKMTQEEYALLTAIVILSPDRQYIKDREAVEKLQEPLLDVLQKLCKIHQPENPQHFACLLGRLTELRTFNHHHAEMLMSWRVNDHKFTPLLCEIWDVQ
# How it was run: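 HEK 293T FXR-UAS-bla, 5000 cells/well; compound + CDCA 50 uM final; 16 h, 37 °C; B/G FRET substrate 2 h RT; fluorescence.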
# [11] = qHTS assay to identify small molecule agonists of the farnesoid-X-receptor (FXR) signaling pathway - cell viability counter screen (AID 743218); conditions: FXR-bla HEK293T viability, CellTiter-Glo luminescence, 16 h; series mostly up to 62.6 µM; further: nearly all actives have a fitted effect of over 45% in size
# How it was run: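 HEK 293T FXR-bla cells; 5 h pre-incubation, 16 h compound exposure at 37 C; LiveBLAzer substrate 2 h RT, then CellTiter-Glo 30 min RT, luminescence.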
# [12] = target: Bile acid receptor (Homo sapiens) (UniProt Q96RI1); assay: qHTS assay to identify small molecule agonists of the farnesoid-X-receptor (FXR) signaling pathway (AID 743220; active means well fitted activation curve with a large enough effect in the signal ratio in the repeat runs, not every such curve was filed as active; the % refers to the signal ratio); conditions: HEK293T FXR-UAS-bla, beta-lactamase FRET ratio, 16 h; series mostly up to 62.6 µM
# How it was run: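 Beta-lactamase reporter under UAS control in GeneBLAzer FXR HEK 293T cells (5000/well) measured with LiveBLAzer FRET substrate after 2 h at room temperature. Compound exposure lasted 16 h at 37C.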
# [13] = qHTS assay to identify small molecule antagonists of the farnesoid-X-receptor (FXR) signaling pathway - cell viability counter screen (AID 743221; active means well fitted cell-killing curve with a large enough effect in the repeat runs, not every such curve was filed as active; further: nearly all actives have a fitted effect of over 50% in size); conditions: FXR-bla HEK293T viability, CellTiter-Glo luminescence, 16 h; series mostly up to 62.6 µM
# How it was run: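 CellTiter-Glo, 30 min RT, luminescence; same wells as the LiveBLAzer FRET read. Cells: FXR-UAS-bla HEK 293T. Treatment: compound with chenodeoxycholic acid 50 uM final, 16 h at 37 C.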
# [14] = target: Vitamin D3 receptor (Homo sapiens) (UniProt P11473); assay: qHTS assay to identify small molecule agonists of the vitamin D receptor (VDR) signaling pathway (AID 743222; calls by dose curve); conditions: HEK293T VDR-UAS-bla, beta-lactamase FRET ratio, 16 h; series mostly up to 63.5 µM
# Sequence of Vitamin D3 receptor (Homo sapiens) (P11473 whole entry, looked up): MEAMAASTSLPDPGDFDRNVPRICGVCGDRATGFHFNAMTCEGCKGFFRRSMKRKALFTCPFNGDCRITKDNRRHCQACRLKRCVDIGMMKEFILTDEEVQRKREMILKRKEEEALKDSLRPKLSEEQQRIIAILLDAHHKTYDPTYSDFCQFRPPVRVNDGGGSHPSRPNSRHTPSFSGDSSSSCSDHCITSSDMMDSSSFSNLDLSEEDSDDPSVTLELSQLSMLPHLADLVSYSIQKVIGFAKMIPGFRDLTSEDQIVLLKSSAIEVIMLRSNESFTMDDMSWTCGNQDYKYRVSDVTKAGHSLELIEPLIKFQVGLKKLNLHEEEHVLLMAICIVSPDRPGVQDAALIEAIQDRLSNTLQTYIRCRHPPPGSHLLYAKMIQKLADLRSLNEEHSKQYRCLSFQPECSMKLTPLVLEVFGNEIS
# How it was run: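 VDR-bla cells, 2,000/well; 4 h preincubation 37C; cpd (DMSO) 16 h; LiveBLAzer B/G substrate 2 h RT; fluorescence intensity read.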
# [15] = target: Vitamin D3 receptor (Homo sapiens) (UniProt P11473); assay: qHTS assay to identify small molecule antagonists of the vitamin D receptor (VDR) signaling pathway (AID 743223; active means well fitted inhibition curve with a large enough effect in the signal ratio in the repeat runs, not every such curve was filed as active; the % refers to the signal ratio); conditions: VDR-UAS-bla HEK293T, beta-lactamase FRET ratio, 16 h; series mostly up to 61 µM
# How it was run: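 After VDR-bla cells are plated and left 4 h at 37C, DMSO-dissolved compounds and 3 nM (final) calcitriol agonist are added. Incubation continues 16 h at 37C; FRET beta-lactamase substrate then develops 2 h at room temperature.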
# [16] = qHTS assay for small molecule agonists of the antioxidant response element (ARE) signaling pathway (AID 743202; active means well fitted activation curve with a large enough effect in the signal ratio in the repeat runs, not every such curve was filed as active; the % refers to the signal ratio); conditions: HepG2 ARE-bla reporter, beta-lactamase FRET, 16 h; series mostly up to 73.3 µM
# How it was run: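 An ARE-responsive beta-lactamase gene stably integrated in HepG2 cells serves as reporter. After 5 h plating and 16 h compound incubation at 37 C, fluorescence of the B/G FRET substrate was measured.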
# [17] = qHTS assay to identify small molecule antagonists of the peroxisome proliferator-activated receptor delta (PPARd) signaling pathway - cell viability counter screen (AID 743213); conditions: PPARd-bla HEK293H viability, CellTiter-Glo luminescence, 17 h; series mostly up to 62 µM; further: nearly all actives have a fitted effect of over 50% in size
# How it was run: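 In this counter screen, HEK293H cells carrying a UAS-beta-lactamase reporter are co-treated with test compounds and 300 nM L165041 (final) for 17 h at 37 C; cell viability is quantified by CellTiter-Glo luminescence.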
# [18] = qHTS assay to identify small molecule agonists of the vitamin D receptor (VDR) signaling pathway - cell viability counter screen (AID 743224); conditions: VDR-bla HEK293T viability, CellTiter-Glo luminescence, 16 h; series mostly up to 62.6 µM; further: nearly all actives have a fitted effect of over 50% in size
# How it was run: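 Luminescence from CellTiter-Glo, read after 30 min at room temperature, reports viability of VDR-bla cells treated with compounds for 16 h at 37C in the wells used for the beta-lactamase FRET read.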
# [19] = target: Peroxisome proliferator-activated receptor delta (Homo sapiens) (UniProt Q03181); assay: qHTS assay to identify small molecule agonists of the peroxisome proliferator-activated receptor delta (PPARd) signaling pathway (AID 743212; calls by dose curve); conditions: HEK293H PPARd-UAS-bla, beta-lactamase FRET ratio, 17 h; series mostly up to 62.6 µM
# Sequence of Peroxisome proliferator-activated receptor delta (Homo sapiens) (Q03181 whole entry, looked up): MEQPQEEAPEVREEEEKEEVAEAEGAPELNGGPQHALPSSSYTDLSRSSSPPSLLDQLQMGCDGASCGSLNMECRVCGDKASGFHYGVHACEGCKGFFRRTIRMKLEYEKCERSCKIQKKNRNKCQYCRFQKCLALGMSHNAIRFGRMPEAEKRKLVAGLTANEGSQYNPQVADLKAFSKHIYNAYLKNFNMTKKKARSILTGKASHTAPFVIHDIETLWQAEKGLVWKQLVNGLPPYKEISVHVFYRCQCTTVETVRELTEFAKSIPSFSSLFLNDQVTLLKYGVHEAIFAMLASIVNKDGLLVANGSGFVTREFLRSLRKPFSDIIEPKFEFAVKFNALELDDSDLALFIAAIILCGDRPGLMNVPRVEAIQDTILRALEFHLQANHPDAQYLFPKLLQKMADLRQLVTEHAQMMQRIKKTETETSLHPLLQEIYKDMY
# How it was run: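 HEK293H UAS-bla reporter cells, human PPARd system; compounds delivered in DMSO after 5 h plating, then at 37 C. Beta-lactamase FRET read, 2 h RT substrate step.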
# [20] = target: Peroxisome proliferator-activated receptor delta (Homo sapiens) (UniProt Q03181); assay: qHTS assay to identify small molecule antagonists of the peroxisome proliferator-activated receptor delta (PPARd) signaling pathway (AID 743215; active means well fitted inhibition curve with a large enough effect in the signal ratio in the repeat runs, not every such curve was filed as active; the % refers to the signal ratio;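 further: cells stimulated with agonist L165041 at 300 nM final during compound exposure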); conditions: HEK293H PPARd-UAS-bla, beta-lactamase FRET ratio, antagonist, 17 h; series mostly up to 62 µM
# How it was run: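 Read-out is beta-lactamase FRET fluorescence, measured 2 h after substrate addition at room temperature. Beforehand, UAS-bla HEK293H cells carrying the PPARd reporter were exposed to compounds with L165041 at 300 nM final for 17 h at 37 C.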
Compound,Potency [1],outcome [2],Potency [3],Potency [4],Potency [5],Potency [6],outcome [7],Potency [8],Potency [9],outcome [10],Potency [11],outcome [12],outcome [13],outcome [14],outcome [15],Potency [16],Potency [17],Potency [18],outcome [19],outcome [20]
CCCCCCCCc1ccc(S(=O)(=O)O)cc1,inactive,inactive,inactive,43.3 µM (active),inactive,inactive,inactive,inactive,43.3 µM (active),inactive,inactive,inactive,inactive,inactive,inactive,–,–,–,–,–
CCOc1ccc(OCC)c(Cl)c1,inactive,inactive,inactive,inactive,–,inactive,inactive,–,inactive,inactive,–,inactive,inactive,–,–,inactive,inactive,inactive,–,–
Cc1ccc([N+](=O)[O-])cc1Cl,inactive,inactive,inactive,–,inactive,inactive,inactive,inactive,inactive,inactive,inactive,inactive,–,inactive,inactive,inactive,inactive,–,inactive,inactive
O=C1CCCCCCCCCCC(=O)OCCO1,inactive,inactive,inactive,inactive,inactive,–,inactive,inactive,inactive,–,inactive,–,inactive,inactive,inactive,inactive,inactive,inactive,–,–
CCCCCCCCOC(=O)CCCCCCCCC(=O)OCCCCCCCC,inactive,inactive,inactive,inactive,inactive,inactive,inactive,inactive,inactive,–,inactive,inactive,inactive,inactive,inactive,–,inactive,–,inactive,inactive
CCCc1c2oc(C(=O)O)cc(=O)c2cc2c(=O)cc(C(=O)O)n(CC)c12,inactive,inactive,inactive,–,inactive,inactive,inactive,inactive,inactive,–,inactive,inactive,inactive,inactive,inactive,inactive,inactive,inactive,inactive,–
CCCC1CCC(=O)O1 (stereo unspecified),inactive,inactive,inactive,–,inactive,inactive,inactive,inactive,inactive,–,inactive,–,inactive,inactive,inactive,inactive,inactive,–,inactive,inactive
CCCCOc1cc(C(=O)NCCN(CC)CC)c2ccccc2n1,inactive,inactive,inactive,inactive,–,inactive,inactive,inactive,–,–,inactive,–,inactive,–,–,–,–,inactive,–,–
Cc1ccc([N+](=O)[O-])c(N)c1,inactive,inactive,inactive,–,inactive,inactive,inactive,inactive,inactive,–,inactive,–,inactive,inactive,inactive,inactive,inactive,–,inactive,inactive
